CHX counter = affects cycloheximide protein synthesis inhibition readout, counter-screen; AID 2314; cell reporter, cycloheximide protein synthesis inhibition counterscreen; max response, %; actives 12% (n = 300,000); in the data active = max response mostly above about 13%, no sharp cut-off; inactive = mostly below about 14%; note: read at 38.3 µM for the half of the compounds with a filed dose
Pf growth 96h = inhibits malaria parasite growth, 96 h; P. falciparum luciferase reporter growth, 96 h; Potency, µM (top dose mostly 28.7 µM), most hits filed as inhibitors; actives 6.9% (n = 320,000); AID 504834
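Plates of compound plus infected erythrocytes (2% hematocrit, 0.05% parasitemia final) incubate 96 hours, 37 C, 5% CO2. Detection reagent added; reduced luminescence from the parasites' luciferase reporter flags inhibition.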
Shiga toxin inh = blocks Shiga toxin action in Vero cells | Vero cells, Shiga toxin protein synthesis inhibition reporter | inhibition, % at 38.7 µM | actives 9.2% (n = 290,000) | AID 2315; in the data active = inhibition mostly above about 28%, no sharp cut-off; inactive = mostly below about 43%
Marburg entry inh = Marburg virus entry inhibition. Marburg virus pseudotyped entry inhibition, cell reporter. Potency, µM (highest dose often 37.8 µM), hits mostly inhibitors. actives 1.8% (n = 300,000). AID 540276; calls by dose curve; tested in HEK293 cells
LASV entry inh = blocks Lassa virus binding to or entry into cells. actives 1.2% (n = 300,000). AID 540256. Lassa virus pseudotype entry inhibition, cell reporter. Potency, µM (top dose mostly 37.9 µM), usual class: inhibitors; calls by dose curve; tested in HEK293 cells; note: nearly all actives have a fitted effect of over 50% in size
Pf growth 48h = inhibits P. falciparum growth in the first generation, 48 h | P. falciparum luciferase growth in erythrocytes, 48 h | Potency, µM (titrated, usually from 28.7 µM), most hits filed as inhibitors | actives 5.9% (n = 310,000) | AID 504832
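In quantitative HTS format, infected erythrocytes bearing luciferase-reporter parasites were treated for a single generation at 37 C. Luminescence after adding detection reagent served as the growth measure.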
A number is an active result. An excerpt weighted towards active compounds, which were near 19% of everything screened. Unless noted, calls come from the whole dose curve; as a rule, active = well fitted inhibition curve with a large enough effect; inconclusive = small, poorly fitted or top-dose-only effect, or another doubt; inactive = no such curve, though single readings can be large or run the other way.

`CCOCCCn1c(=NC(=O)c2cccs2)c(C#N)cc2c(=O)n3cccc(C)c3nc21` gave CHX counter inactive, Pf growth 96h inactive, Shiga toxin inh inactive and Pf growth 48h 1.9µM.
O=C(CN1C(=O)c2ccccc2S1(=O)=O)Nc1ccc(S(=O)(=O)N2CCCCC2)cc1 was read as CHX counter inactive, Pf growth 96h inconclusive, Shiga toxin inh inactive, Marburg entry inh inactive, LASV entry inh inactive and Pf growth 48h inactive.
`O=C(N/N=C/c1ccc[nH]1)c1cc(-c2ccc(Cl)cc2)nc2ccccc12` gave CHX counter inactive, Pf growth 96h inconclusive, Shiga toxin inh inactive, Marburg entry inh inconclusive, LASV entry inh inconclusive and Pf growth 48h inconclusive.
CC(=O)N1CCc2ccc(S(=O)(=O)Nc3ccccc3Cl)cc21 was read as CHX counter inactive, Pf growth 96h inactive, Shiga toxin inh inactive and Pf growth 48h inactive.
O=C(NCC(=O)N1CC(O)CC1C(=O)N1CC(O)CC1C(=O)OCc1ccccc1)OCc1ccccc1 (centres undefined) was read as CHX counter inactive, Pf growth 96h inactive, Shiga toxin inh 87.7 and Pf growth 48h inactive.
Screening Cc1ccc(NC(=O)C2c3ccccc3Oc3ccccc32)nc1 returned CHX counter inactive, Pf growth 96h inconclusive, Shiga toxin inh inactive, Marburg entry inh inconclusive, LASV entry inh inconclusive and Pf growth 48h inactive.
For Cc1[nH]n2c(=O)cc(Cc3ccccc3)nc2c1C#N the results were CHX counter inactive, Pf growth 96h 10µM, Shiga toxin inh inactive, Marburg entry inh inactive, LASV entry inh inactive and Pf growth 48h inactive.
Screening COc1cccc2c1Oc1ncccc1N(C(=O)CCC(=O)NCc1ccccc1F)C2 returned CHX counter inactive, Pf growth 96h 11.7µM, Shiga toxin inh inactive and Pf growth 48h inactive.
Screening Cc1cc(NC(=O)Cc2ccsc2)ccc1Br returned CHX counter 32.8, Pf growth 96h inactive, Shiga toxin inh 68.8 and Pf growth 48h inactive.
CC(=O)c1ccc(OCc2cc(C(=O)N(C)Cc3cc(C)no3)no2)cc1 was read as CHX counter 33, Pf growth 96h inactive, Shiga toxin inh 39 and Pf growth 48h inactive.
Screening Cc1cc(C)n(-c2nc(SCC(=O)O)c3c4c(sc3n2)COC(C)(C)C4)n1 returned CHX counter inactive, Pf growth 96h inconclusive, Shiga toxin inh inactive, Marburg entry inh inactive, LASV entry inh inactive and Pf growth 48h inconclusive.
Screening CN(c1ccccc1)c1nc(N)c([N+](=O)[O-])c(N2CCCCC2)n1 returned CHX counter 31.8, Pf growth 96h inactive, Shiga toxin inh 61.1 and Pf growth 48h inactive.
`O=C(OCC1CC(c2ccccc2)=NO1)c1ccc(Cl)cc1` (centres undefined) gave CHX counter inactive, Pf growth 96h inactive, Shiga toxin inh inactive, Marburg entry inh inactive, LASV entry inh inactive and Pf growth 48h inactive.
C[C@@H]1CCC2[C@](C)(CO)[C@@H](O)CC[C@]2(C)[C@@]12C[C@](CO)(CC(=O)O)CO2 (some centres undefined) was read as CHX counter inactive, Pf growth 96h inactive, Shiga toxin inh inactive and Pf growth 48h inactive.
COc1ccc(Nc2nnc(SCC3CCCO3)s2)cc1 (centres undefined) was read as CHX counter 24, Pf growth 96h inconclusive, Shiga toxin inh inactive, Marburg entry inh inactive, LASV entry inh inconclusive and Pf growth 48h inactive.
`Cc1cc(NC(=O)COC(=O)c2c(C)nn(-c3ccccc3)c2C)no1` gave CHX counter inactive, Pf growth 96h inactive, Shiga toxin inh inactive, Marburg entry inh inconclusive, LASV entry inh 18µM and Pf growth 48h inactive.
Screening CC1=C(C)CC(C(=O)Nc2ccc(C(N)=O)cc2)C(C(=O)O)C1 (centres undefined) returned CHX counter inactive, Pf growth 96h inactive, Shiga toxin inh inactive, Marburg entry inh inactive and LASV entry inh inactive.
Screening Cc1onc(-c2ccncc2)c1C(=O)O returned CHX counter 27, Pf growth 96h inactive, Shiga toxin inh 55, Marburg entry inh inactive, LASV entry inh inactive and Pf growth 48h inactive.
COc1ccccc1NC=C1C(=O)OC2(CCCCC2)OC1=O was read as CHX counter 31, Pf growth 96h inactive, Shiga toxin inh inactive, Marburg entry inh inactive, LASV entry inh inactive and Pf growth 48h inactive.
Screening CCCn1c(N)c(C(=O)CSc2nc(C)cs2)c(=O)n(C)c1=O returned CHX counter 23.5, Pf growth 96h 9.28µM, Shiga toxin inh inactive, Marburg entry inh 10µM, LASV entry inh inactive and Pf growth 48h inactive.
Screening COc1cccc(C(=O)Nc2cc(NC(=O)c3ccco3)ccc2OC)c1 returned CHX counter inactive, Pf growth 96h inactive, Shiga toxin inh inactive, Marburg entry inh inactive, LASV entry inh inactive and Pf growth 48h inactive.
Screening O=C(Nc1ccccc1)C1=C[C@@H](C2CCCCC2)C[C@@H](OCc2ccc(CO)cc2)O1 returned CHX counter 40.5, Pf growth 96h inconclusive, Shiga toxin inh 84.0 and Pf growth 48h inconclusive.
For COc1ccc(-c2cnc(N)n2CC2CCCO2)cc1 (centres undefined) the results were CHX counter 22, Shiga toxin inh inactive, Marburg entry inh inactive, LASV entry inh inconclusive and Pf growth 48h inconclusive.
Screening CC(C)(C)OC(=O)N1CCC[C@H]1c1nnc(SCc2ccccc2F)o1 returned CHX counter inactive, Pf growth 96h inconclusive, Shiga toxin inh inactive, Marburg entry inh inactive, LASV entry inh inactive and Pf growth 48h inconclusive.
Cc1cc(C)nc(SCc2c(F)cccc2Cl)n1 was read as CHX counter inactive, Pf growth 96h inconclusive, Shiga toxin inh inactive, Marburg entry inh inactive, LASV entry inh inactive and Pf growth 48h inactive.
Screening Cc1nnc(SCC(=O)Nc2ncc3c(n2)CCCC3=O)s1 returned CHX counter inactive, Pf growth 96h inactive, Shiga toxin inh inactive, Marburg entry inh inconclusive, LASV entry inh inactive and Pf growth 48h inactive.
COc1ccccc1N(C)S(=O)(=O)c1ccc(Cl)c(C(=O)NCc2cccnc2)c1 was read as Pf growth 96h inactive, Marburg entry inh inactive, LASV entry inh inactive and Pf growth 48h inconclusive.
`Cc1sc(NC(=O)CS(=O)(=O)c2ccccc2)c(C(N)=O)c1C` gave Pf growth 96h inactive, Marburg entry inh inactive, LASV entry inh inactive and Pf growth 48h inactive.
`CC(C)c1ccc(CNCCSc2nnnn2-c2ccccc2)cc1` gave Marburg entry inh inactive and LASV entry inh inactive.
CCOC(=O)c1ccc(NC(=O)c2nc[nH]c2C(=O)NCCCCCNC(=O)OC(C)(C)C)cc1 was read as CHX counter inactive, Pf growth 96h inconclusive, Shiga toxin inh inactive and Pf growth 48h inconclusive.
